# SW480 rereplic = A quantitative high throughput screen for small molecules that induce DNA re-replication in SW480 colon adenocarcinoma cells; SW480 DNA re-replication, Hoechst DNA content imaging, 48 h; Potency, µM (doses to about 46.1 µM), inactives show top-dose re-replication activation, hits mostly activators; 1.8% of 340,000 active; AID 624297, 2012; also: potency is read from the fitted curve at half-maximal effect; % of control where 0% means no effect; nearly all actives have a fitted effect of over 55% in size
#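 Treated cells incubate 48 hr (37 C, 5% CO2), are stained 40 min with Hoechst, and nuclear fluorescence is enumerated; a rise in nuclei with high DNA signal marks re-replication.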
# IL-1B inflam inh = qHTS for Inhibitors of Inflammasome Signaling: IL-1-beta AlphaLISA Primary Screen; THP-1 LPS/ATP IL-1B secretion, AlphaLISA, 16 h; active compounds read low; activity change, % at 57.5 µM; 4.7% of 360,000 active; in the data active = activity change below about -50%; inconclusive = mostly about -30% to -49%; also: % is scaled to controls: 0 for no effect and ±100 for the full control effect
#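 THP-1 cells pretreated 1 hr with compounds (up to 57.5 uM final), then stimulated with LPS (250 ng/mL final) plus ATP (1.25 mM final); secreted IL-1B measured by AlphaLISA after 16 hr, decreased signal indicating inhibition.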
# ATXN2 expr inh = Primary qHTS for Inhibitors of ATXN expression; HEK-293 ATXN2-luciferase reporter, luminescence, 24 h; Potency, µM (top dose mostly 57 µM), without a hit: at the highest dose activity change, negative = inhibition, hits mostly inhibitors; 0.72% of 360,000 active; AID 1745845, 2022; also: potency is read from the fitted curve at half-maximal effect; % is scaled to controls: 0 for no effect and ±100 for the full control effect; nearly all actives have a fitted effect of over 55% in size
#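 ATXN2-luciferase reporter cells (luciferase flanked by upstream and downstream ATXN2 gene portions) were treated 24 h at 37 °C with compounds at up to 57 uM. SteadyGlo luminescence gave expression; GF-AFC fluorescence gave viability.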
# PINK1 modulator = A Quantitative High throughput Screen to Identify Chemical Modulators of PINK1 Expression. PINK1 immunofluorescence, high-content cytometry, 24 h. Potency, µM (highest dose often 76.6 µM), inactives show at the top dose activation (PINK1 increase), most hits filed as activators. 0.2% of 410,000 active. AID 624263, 2012; active = well fitted activation curve with a large enough effect; inconclusive = small, poorly fitted or top-dose-only effect; cell line not stated here; also: potency is read from the fitted curve at half-maximal effect; % of control where 0% means no effect; nearly all actives have a fitted effect of over 65% in size
#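 A stable cell line was treated with compounds at 5 concentrations for 24 hours, with CCCP as control. PINK1 levels and mitochondrial localization were measured by immunofluorescence with mitochondrial, cell and nuclear markers after fixation, read by laser-scanning cytometry.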
# MCF10A rerep = A quantitative high throughput screen for small molecules that induce DNA re-replication in MCF 10a normal breast cells; MCF 10A DNA re-replication, Hoechst nuclear intensity, 48 h; Potency, µM (doses to about 46.1 µM), for inactives: at the top dose activity, positive = re-replication, actives largely listed as activators; 2.9% of 350,000 active; AID 624296, 2012; also: potency is read from the fitted curve at half-maximal effect; % of control where 0% means no effect; nearly all actives have a fitted effect of over 50% in size
# ATXN viability = Viability Counterscreen for Primary qHTS for Inhibitors of ATXN expression; S2 cells (HEK-293 line with an ATXN2-luciferase reporter) viability, CellTiter-Fluor protease fluorescence, 24 h; Potency, µM (series often up to 56.7 µM), actives largely listed as cytotoxic; 0.49% of 400,000 active; also: potency is read from the fitted curve at half-maximal effect; nearly all actives have a fitted effect of over 40% in size
# Numbers without * were called inactive; i = inactive; ? = inconclusive; / = no result shown; [ ] = dose if it differs, or a comment. A selection: hits, their analogues and other compounds. The true share with any hit is near 7.1%. Unless noted, calls follow the shape of the dose curve; as a rule, active = well fitted curve in the direction sought with a large enough effect; inconclusive = small, poorly fitted or top-dose-only effect, or another doubt; inactive = no such curve, though single readings can be large; an effect the other way counts as inactive or inconclusive.
SMILES,SW480 rereplic,IL-1B inflam inh,ATXN2 expr inh,PINK1 modulator,MCF10A rerep,ATXN viability
N#Cc1c([N+](=O)[O-])cc([N+](=O)[O-])cc1S(=O)(=O)Cc1ccccc1,5.2µM*,-112*,?,-4%,?,32µM*
Cc1ccc2[nH]c(=O)c(CN(CCCN(C)C)C(=S)NCCc3ccccc3)cc2c1,22%,-67*,-22%,-2%,-1%,?
Nc1nonc1-c1noc(COc2ccccc2Cl)n1,0%,-57*,77%,1%,0%,i
O=C1/C(=C/c2c[nH]c3ccccc23)CCC/C1=C\c1c[nH]c2ccccc12,?,-4,?,6%,21µM*,?
CC(O)/C=C/c1ccc2ccccc2n1 (centres undefined),?,-96*,67%,10%[38.3 µM],18µM*,?
COc1ccc(-n2c(=O)c3ccccc3n(CC(=O)c3ccccc3)c2=O)cc1OC,18%,-13,/,1%,0%,i
O=C(Nc1ccccc1)N1CCCC2(CCN(C(=O)c3cc(C(F)(F)F)cc(C(F)(F)F)c3)CC2)C1,/,/,/,-1%,/,/
COc1ccc(CNC(=S)Nc2ccc3nc(N4CCOCC4)cc(C)c3c2)cc1,-5%,0,-15%,1%,?,i
Cc1cc(C)nc(/N=C(\N)Nc2ccc(C(C)C)cc2)n1,?,-99*,?,40µM*,?,i
O=C(NC1CCCCC1)C1CCN(S(=O)(=O)c2cccc3nsnc23)CC1,-11%,0,1%,10µM*,-8%,i
CCOC(=O)c1c(NC(=O)C2c3ccccc3Oc3ccccc32)sc(C)c1C,/,/,5%,3%,/,i
CCOc1ccc(NC(=O)CN2C(=O)C(c3ccccc3)=NC23CCC(C)CC3)cc1 (centres undefined),/,/,/,3%,/,/
CCNc1ccc(Br)cc(C(=O)/C=C/c2ccccc2Cl)c1=O,?,-104*,20µM*,-2%[38.3 µM],?,?
COc1cc2nc(/C=C/c3ccc(N(C)C)cc3)sc2cc1SC,21µM*,?,-18%,6%,3.3µM*,/
CNc1ccc(/C=C2\C=Cc3ccccc32)cc1Cl,/,/,/,7%,/,/
O=C1NC[C@H](Cc2ccccc2)N(C[C@@H]2CCCN2C[C@H](Cc2ccc(O)cc2)N2C[C@H](Cc3ccc(O)cc3)N(CCc3ccccc3)C(=O)C2=O)C1=O,/,-20,7%,2%,/,i
c1ccc2c(CCC3CCNCC3)c[nH]c2c1,/,/,/,/,/,i
O=C(N/N=C/c1cc([N+](=O)[O-])ccc1Cl)c1cnccn1,5.2µM*,25,-27%,3%,?,i
COc1cc(C2C=C(C(=O)O)Nc3ncnn32)ccc1O (centres undefined),/,/,1%,0%,/,i
COc1cc(C2c3cc4c(cc3C(O)[C@H]3COC(=O)C23)OCO4)cc(OC)c1OC (some centres undefined),/,/,/,10%,/,/
O=C(N/N=C\c1ccc(-c2ccc([N+](=O)[O-])cc2)o1)c1ccc2c(c1)OCO2,-6%,4,-5%,?,1%,?
Nc1nnnn1/N=C\c1ccc(Cl)c([N+](=O)[O-])c1,?,-61*,-6%,0%,?,i
C=CCn1c(C)cc(-c2csc(NC)n2)c1C,-8%,-96*,-17%,?,?,?
COc1cc2c(cc1OC)C(C)N(C(=O)c1nccnc1C(=O)O)CC2 (centres undefined),1%,4,9%,3%,-1%,i

# Source: PubChem
